Bioassay records (PubChem BioAssay)
Most compounds without a hit are left out; they make up all but 7.4% or so of the library.
Rab9 prom act = activators of Rab9 promoter. Potency, µM (top dose mostly 9.22 µM), for inactives: at the highest dose activation, negative = inhibition, hits mostly activators. hit rate 2.8% among 320,000. Huh7 Rab9 promoter-luciferase reporter, luminescence, 24 h; further: % of control where 0% means no effect; nearly all actives have a fitted effect of over 60% in size
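Cell-based reporter: Huh7 stable for Rab9 promoter-driven luciferase, plated in reduced-serum medium with 10% FBS at 1500 cells/well, compound-treated 24 h at 37 °C, luminescence read after 10 min reagent.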
ELG1 genotox = genotoxicity induction in ELG1-luciferase HEK293T cells | HEK293T ELG1-luciferase reporter, luminescence, 16 h | Potency, µM (highest dose often 46 µM), without a hit: at the highest dose activity change, positive = activation, actives largely listed as activators | hit rate 1.3% among 330,000 | AID 504466; further: % of control where 0% means no effect; nearly all actives have a fitted effect of over 60% in size
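Screening used a luciferase reporter fused to human ELG1 in HEK293T cells. Luminescence was read on a CCD plate imager after 16 hr exposure and 30 min ONE-Glo incubation.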
FLuc counter = counter-screen for miR-21 project: firefly luciferase inhibitors or activators; Potency, µM (doses to about 57.5 µM), inactives show at the top dose activity change, negative = inhibition, usual class: inhibitors; hit rate 6.9% among 360,000; AID 588342; purified FLuc, Km substrates, luminescence inhibition; P08659;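 further: plate controls were vehicle for no effect and reference inhibitor for full effect; nearly all actives have a fitted effect of over 55% in size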
Target sequence (P08659 whole entry, looked up): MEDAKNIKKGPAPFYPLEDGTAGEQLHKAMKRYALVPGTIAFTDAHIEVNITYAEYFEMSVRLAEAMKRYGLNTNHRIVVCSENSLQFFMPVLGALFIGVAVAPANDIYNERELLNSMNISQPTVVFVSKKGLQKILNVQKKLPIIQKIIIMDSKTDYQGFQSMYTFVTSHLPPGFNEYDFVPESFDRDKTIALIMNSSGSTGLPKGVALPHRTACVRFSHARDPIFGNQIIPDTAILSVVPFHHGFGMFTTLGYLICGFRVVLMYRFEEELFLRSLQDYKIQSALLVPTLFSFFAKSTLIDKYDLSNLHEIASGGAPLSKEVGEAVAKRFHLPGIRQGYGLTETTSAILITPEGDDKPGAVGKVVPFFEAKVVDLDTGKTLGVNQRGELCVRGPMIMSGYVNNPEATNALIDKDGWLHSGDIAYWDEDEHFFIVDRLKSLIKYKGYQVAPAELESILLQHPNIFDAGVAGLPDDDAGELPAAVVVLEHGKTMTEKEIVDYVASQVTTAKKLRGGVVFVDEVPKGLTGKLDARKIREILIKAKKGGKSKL
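Biochemical qHTS of compounds, final roughly 60 µM downward over six points, against 10 nM purified firefly luciferase using Km concentrations of substrates (10 uM D-luciferin, 10 uM ATP) in Tris acetate pH 7.5 buffer; luminescence output.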
NPC1 promoter act = NPC1 promoter activation. Huh7 NPC1 promoter luciferase reporter, 24 h. Potency, µM (highest dose often 9.22 µM), for inactives: top-dose activation, usual class: activators. hit rate 2.4% among 320,000; further: % of control where 0% means no effect; nearly all actives have a fitted effect of over 60% in size
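NPC1 promoter–luciferase Huh7 cells; 24 h compound; luminescence.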
SMN2 splice enh = enhancers of SMN2 splice variant expression. HEK293 SMN2-luciferase splicing reporter, luminescence, 30-36 h. Potency, µM (top dose mostly 46.1 µM), for inactives: at the top dose activity change, positive = activation, most hits filed as activators. hit rate 2.8% among 210,000; further: % of control where 0% means no effect; nearly all actives have a fitted effect of over 55% in size
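HEK293 cells carry an SMN2 […]–luciferase reporter in which exon 7 inclusion puts luciferase in frame. Cells were plated 10-12 h before compound addition, then incubated 30-36 h at 37C. ONE-Glo luminescence was read; sodium butyrate at 4.5 mM final served as control.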
Numbers without * were called inactive; ? = inconclusive; . = no result shown; [ ] = remark or other dose. The call rests on the fitted dose curve; in most records, active means well fitted curve in the direction sought with a large enough effect; inconclusive means small, poorly fitted or top-dose-only effect, or another doubt; inactive means no such curve, though single readings can be large; an effect the other way counts as inactive or inconclusive. Potency means the concentration at half of the fitted maximal effect.

SMILES	Rab9 prom act	ELG1 genotox	FLuc counter	NPC1 promoter act	SMN2 splice enh
COC(=O)c1c(C)[nH]c(C(=O)OCc2ccc(F)cc2)c1C	3.98µM*	?	9.53µM*	3.55µM*	.
Cc1ccc(N(CC(=O)Nc2ccc(F)cc2F)S(=O)(=O)c2cccs2)cc1	.	.	-16.6%	.	-10.8%
COc1cc2ncc3c(-c4ccc(C)cc4)nn(-c4ccc(F)cc4F)c3c2cc1OC	.	.	2.6%	.	.
COc1cc(OC)cc(-c2n[nH]c(=S)n2-c2ccc3c(c2)OCO3)c1	2.2%	3.7%	-16.3%	-0.1%	14.2%
CCCc1cc(=O)[nH]c(SCC(=O)Nc2sc3c(c2C#N)CCC(C)C3)n1 (stereo not given)	-1.9%	3.5%	26.9µM*	-2.9%	-17.0%
C=C1CCC2[C@](C)(CO)C(O)CC[C@]2(C)C1C/C=C1/C(=O)OCC1O (stereo not given in full)	.	.	.	.	-11.9%
CS(=O)(=O)c1ccc2nc(NC(=O)c3cccc(NS(=O)(=O)c4ccc(F)c(F)c4)c3)sc2c1	1.4%	-2.2%	23.9µM*	12.5%	-0.5%
O=C(/C=C/c1ccccc1)N1CCC(c2ccccc2)C1 (stereo not given)	1.58µM*	6.51µM*	4.78µM*	3.16µM*	11.2µM*
CCc1ccc2occ(CC(=O)Nc3sc4c(c3C(=O)NCCOC)CCCC4)c2c1	.	.	-8.8%	.	11.3%
CCOC(=O)Cc1c(C)nc2c(-c3ccccc3)cnn2c1C	28.0%	14.5%	?	13.9%	17.4%
ClCCCl	.	.	.	.	3.8%
O=C(c1ccc2c(c1)OCO2)N1CCCc2ccccc21	-1.8%	?	?	2.7%	.
COCCCNC(=O)c1ccc(-c2nc(CS(=O)(=O)c3ccc(C)cc3)c(C)o2)cc1	.	.	-2.1%	.	.
COc1ccc(-n2c(=O)cnc3cnc(N4CCNCC4)nc32)cc1	.	.	.	.	-9.3%
O=C(Nc1ncc(Cc2cccc(C(F)(F)F)c2)s1)C1CCCO1 (stereo not given)	20.7%	-0.1%	?	13.0%	.
COc1cc2c(cc1OC)C(CCN)=NCC2	.	.	.	.	-4.6%[9.22 µM]
CCn1nc(NC(=O)c2ccncc2)c2cc3cc(C)ccc3nc21	1.0%	-2.9%	16.9µM*	-0.6%	31.6µM*
O=C(Nc1cnn(Cc2ccc(F)cc2)c1)c1noc2c1CCCC2	3.98µM*	?	15.1µM*	?	-10.1%
CCCCC(=O)N(C)C	.	.	.	.	-6.7%
Cc1cc(C)nc(SCCc2cccc[n+]2C)n1	.	.	.	.	-1.5%[9.22 µM]
CCC(=O)Nc1ccc(NC(=O)CSc2nnnn2C(C)C)cc1	0.4%	-2.6%	4.5%	1.3%	-10.2%
COc1ccc(C(=O)NCCNc2ccccc2[N+](=O)[O-])cc1	0.631µM*	11.6µM*	4.78µM*	1.58µM*	11.2µM*
COC(=O)c1ccc(-c2nc3ccc(C)cc3o2)cc1	?	?	1.2µM*	?	4.47µM*
Cc1ccc(CNC(=O)CS(=O)(=O)c2cccc3nsnc23)cc1	.	.	-1.2%	.	.
O=C(Nc1ccn(Cc2ccccc2)n1)c1ccc2c(c1)OCO2	2.82µM*	18.9%	5.36µM*	?	?
SMILES	Rab9 prom act	ELG1 genotox	FLuc counter	NPC1 promoter act	SMN2 splice enh
O=C(/C=C\c1ccc(-c2cccc([N+](=O)[O-])c2)o1)N1CCOCC1	3.55µM*	?	?	?	.
Cc1cccc2cc(CN(CCCO)C(=O)Nc3ccc(Cl)cc3)c(=O)[nH]c12	2.9%	1.7%	?	-2.8%	-11.3%
COc1cccc(/C=N/NC(=O)C(C)n2nc(C)c([N+](=O)[O-])c2C)c1O (stereo not given)	-30.1%	?	7.57µM*	-12.6%	?
CNC[C@@H](SC)c1ccc(O)c(O)c1	.	.	.	.	-5.6%[9.22 µM]
CO[C@]12C(COC(N)=O)C3=C(C(=O)C(C)=C(N)C3=O)N1CC1NC12 (stereo not given in full)	.	.	.	.	-78.0%
Cc1ccc(NC(=S)N2CCCCCC2)cc1	?	?	8.49µM*	?	.
O=C(Nc1cccc(S(=O)(=O)N2CCCCC2)c1)c1cc2ccccc2o1	13.3%	-9.3%	8.49µM*	0.4%	.
COc1ccc(C(=O)Oc2cccc(/C=N/NC(N)=S)c2)cc1	12.3%	3.9%	12µM*	20.3%	?
CN(Cc1nccn1C)C(=O)c1ccc2nc(Cc3ccccc3F)oc2c1	?	?	13.5µM*	14.6%	.
O=C(OCc1nnc(-c2ccccc2)o1)c1ccc(CO)cc1	0.3%	1.5%	-1.6%	-5.2%	6.9%
CCc1cccc(-n2c(=O)c3cccnc3n2CC(=O)Nc2ccc(OC)c(Cl)c2)c1	.	.	-7.1%	.	.
COc1ccc(C(=O)Cc2cc3cccc(OC)c3oc2=O)cc1	-5.1%[1.84 µM]	12.6%	?	27.7%	.
Cc1ccc(-c2onc3ccc(C(=O)/C=C/N(C)C)cc23)cc1	0.0%	-5.8%	15.1µM*	2.7%	.
Cc1ccccc1Nc1nc(N)nc(-c2oc3ccccc3c2C)n1	2.24µM*	?	21.3µM*	?	.
C[C@H]1NC(=O)NC1=O	.	.	.	.	5.5%[20.6 µM]
Cc1cccc(NC(=O)C(Cc2ccccc2)NS(=O)(=O)c2ccc3c(c2)c(=O)n(C)c(=O)n3C)c1 (stereo not given)	.	.	2.9%	.	2.2%
Cc1ccc(Cl)cc1-n1ncc2c(Nc3cccc(C)c3C)ncnc21	.	.	-9.4%	.	.
Cc1ccc(Nc2nc3nonc3[nH]c2=O)cc1C	26.0%	6.9%	12µM*	18.1%	12.6%
O=C(Nc1nnc(Cc2ccccc2)s1)c1ccccc1	?	?	-17.8%	3.16µM*	.
C[N+](C)(C)CCCSc1nc2ccccc2[nH]1	.	.	.	.	-13.1%[9.22 µM]
COc1cc(/C=C/c2noc(-c3ccccc3O)n2)ccc1OC(C)=O	?	13µM*	12µM*	?	.
COc1ccc(/C=N/NC(=O)c2cccc(C(=O)N/N=C/c3ccc(OC)c(OC)c3)n2)cc1OC	-1.5%	-4.2%	1.7%	1.9%	.
CC1(C)Oc2cc3oc(=O)ccc3cc2C[C@@H]1O	.	9.3%	.	.	.
Cc1cc(NC(=O)c2cccc(Cl)c2)n[nH]1	2.51µM*	?	19µM*	2.82µM*	.
O=C(c1ccc(Br)cc1)c1cc2ccc(O)cc2oc1=O	2.0%	2.4%	?	5.9%	.
Cn1ccnc1SCC(=O)c1cccc(C(F)(F)F)c1	3.98µM*	?	16.9µM*	2.82µM*	.
COc1ccc(-c2nc3c(c(SCC(=O)N4CCCCC4)n2)Cc2c(CO)cnc(C)c2O3)cc1	.	.	-1.1%	.	.
CC(=O)Nc1ccc(S(=O)(=O)Nc2nc3ccccc3nc2Nc2ccc3ccccc3c2)cc1	1.3%	-0.6%	9.53µM*	-1.1%	?
